From PubChem BioAssay (NCI)
“And” between values parts separate entries of the source, which are not always exact repeats. Equal entries are not always repeated. The panel holds about 79,000 compounds, 15% with a hit somewhere; the sample as a whole holds those more often. The source holds several records for some structures; these can differ, active in one and inactive in another. The source made the active and inactive calls. Rule as the data show it: active = growth inhibition above about 70%; inactive = the rest.

Tests used:
[1] = NCI Yeast Anticancer Drug Screen. Data for the mec2-1 strain (AID 157); details: S. cerevisiae mec2-1 strain, stronger effect = higher value
In short: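 Compounds were applied to mec2-1 yeast cells. Their growth was then compared with that of vehicle-treated cultures to give growth inhibition.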

[2] = NCI Yeast Anticancer Drug Screen. Data for the rad14 strain (AID 159);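 also: 0% = growth of vehicle-treated control cultures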; details: S. cerevisiae rad14 strain growth inhibition, stronger effect = higher value
In short: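 A mutant yeast strain defective in DNA damage repair is treated with compound; inhibition of its growth is scored against untreated, vehicle-exposed cultures.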

[3] = NCI Yeast Anticancer Drug Screen. Data for the sgs1 mgt1 strain (AID 161);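 also: 0% = growth of cultures given vehicle only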; details: S. cerevisiae sgs1 mgt1 strain, stronger effect = higher value
In short: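 Growth of a repair-deficient yeast mutant was monitored after compound treatment and expressed as inhibition relative to vehicle-treated cultures.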

[4] = NCI Yeast Anticancer Drug Screen. Data for the CLN2oe strain (AID 163);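 also: 0% = growth of vehicle-only control cultures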; details: S. cerevisiae CLN2oe strain, stronger effect = higher value
In short: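 Cells of an engineered yeast line with disturbed cell-cycle regulation are treated with compound. Inhibition of growth is then calculated relative to the vehicle-treated reference.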

[5] = NCI Yeast Anticancer Drug Screen. Data for the cln2 rad14 strain (AID 165);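 also: 0% = growth equal to vehicle treated cultures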; details: S. cerevisiae cln2 rad14 strain, stronger effect = higher value
In short: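 Strain: cln2 rad14 yeast, altered in cell cycle control and DNA damage repair. Read-out: growth inhibition vs vehicle.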

[6] = NCI Yeast Anticancer Drug Screen. Data for the bub3 strain (AID 167); details: S. cerevisiae bub3 mutant strain, stronger effect = higher value
In short: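 Steps: expose the mutant yeast strain to compound; grow alongside vehicle-treated cultures; measure growth; express inhibition against the vehicle cultures.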

[7] = NCI Yeast Anticancer Drug Screen. Data for the wt2 strain (AID 169);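 also: 0% = growth of vehicle-treated yeast cultures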; details: S. cerevisiae wt2 strain growth inhibition, stronger effect = higher value
In short: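 Growth of compound-treated yeast is measured and expressed as inhibition relative to vehicle-only controls.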

[8] = NCI Yeast Anticancer Drug Screen. Data for the sgs1 strain (AID 173);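 also: 0% = growth of vehicle-only control cultures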; details: S. cerevisiae sgs1 mutant, stronger effect = higher value
In short: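 Strain with an altered DNA repair or cell cycle pathway exposed to compound. Growth then measured. Value = inhibition versus vehicle control.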

[9] = NCI Yeast Anticancer Drug Screen. Data for the mlh1 rad18 strain (AID 175); details: S. cerevisiae mlh1 rad18 strain growth inhibition, stronger effect = higher value
In short: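 A repair-deficient yeast strain is exposed to test compound, and growth is scored relative to vehicle-treated controls.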

[10] = NCI Yeast Anticancer Drug Screen. Data for the rad52 strain (AID 147);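 also: 0% = growth of vehicle-treated control cultures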; details: S. cerevisiae rad52 mutant growth inhibition, stronger effect = higher value
In short: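 Growth of repair-deficient yeast cells was compared between compound-treated and vehicle-treated cultures to give percent inhibition.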

[11] = NCI Yeast Anticancer Drug Screen. Data for the wt1 strain (AID 149);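 also: 0% = growth of vehicle-treated wt1 cultures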; details: S. cerevisiae wt1 strain (SPY 50644) growth inhibition, stronger effect = higher value
In short: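 Compounds are added to wt1 yeast cultures. Growth is then measured. Inhibition is expressed relative to vehicle-treated controls.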

[12] = NCI Yeast Anticancer Drug Screen. Data for the rad50EPP+ strain (AID 151);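 also: 0% = growth of vehicle-treated control cultures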; details: S. cerevisiae rad50 mutant strain, stronger effect = higher value
In short: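 Measured: growth inhibition of rad50EPP+ yeast. Reference: vehicle-treated controls. Screen uses strains with defined genetic alterations in DNA damage repair or cell cycle control.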

[13] = NCI Yeast Anticancer Drug Screen. Data for the mgt1 strain (AID 153); details: S. cerevisiae mgt1 mutant growth inhibition, stronger effect = higher value
In short: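 Compounds were applied to mgt1 mutant yeast, and growth was then compared against vehicle-treated control cultures to give percent inhibition.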

[14] = NCI Yeast Anticancer Drug Screen. Data for the rad50 strain (AID 155);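 also: 0% = growth of vehicle-only cultures of the same strain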; details: S. cerevisiae rad50 strain growth inhibition, stronger effect = higher value
In short: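 Inhibition values express reduced yeast growth in compound-treated cultures relative to vehicle-treated controls.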

[15] = NCI Yeast Anticancer Drug Screen. Data for the mlh1 strain (AID 171);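 also: 0% = growth of vehicle-treated control cultures of the same strain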; details: S. cerevisiae mlh1 strain growth inhibition, stronger effect = higher value
In short: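 Test agents were incubated with yeast bearing a defined DNA damage repair or cell cycle control alteration; values are growth inhibition normalised to vehicle-treated cultures.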

[16] = NCI Yeast Anticancer Drug Screen. Data for the rad18 strain (AID 177); details: S. cerevisiae rad18 mutant growth inhibition, stronger effect = higher value
In short: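 DNA-repair-defective yeast; compound treatment; growth inhibition scored against vehicle.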

[17] = at 5.0 µM (retest, dose inferred, filed as 0.5)
[18] = at 50.0 µM (retest, dose inferred, filed as 5.0)

Measured: growth inhibition

Nc1nc(N)c2c(Cl)c(CNc3ccc(C(=O)NC(CC(=O)O)C(=O)O)cc3)ccc2n1 (stereo not drawn)
inactive: [1]; [17] 0% | [2]; at 1.2 µM -8% | [2]; at 3.7 µM -11% | [2]; at 11.0 µM -18% | [2]; at 33.0 µM 44% | [3]; [17] 20% | [3]; [18] 50% | [3]; at 50.0 µM 55.5% | [4]; at 1.2 µM -5% | [4]; at 3.7 µM 15% | [4]; at 11.0 µM 12% | [4]; at 33.0 µM 22% | [4]; at 100.0 µM 34% | [5]; [17] 20% | [5]; [18] 16% | [5]; at 50.0 µM 19.4% | [6]; at 1.2 µM 3% | [6]; at 3.7 µM -10% | [6]; [17] -9% | [6]; at 11.0 µM 14% | [6]; at 33.0 µM 7% | [6]; [18] 26% | [6]; at 50.0 µM 43.5% | [7]; at 1.2 µM -42% | [7]; at 3.7 µM -44% | [7]; at 11.0 µM -42% | [7]; at 33.0 µM -1% | [7]; at 100.0 µM 28% | [8]; at 1.2 µM 30% | [8]; at 3.7 µM 22% | [8]; at 11.0 µM 31% | [8]; at 33.0 µM 45% | [8]; at 100.0 µM 66% | [9]; [17] 12% | [9]; [18] 46% | [9]; at 50.0 µM 52.1%
active: [1]; at 11.0 µM 75% | [1]; at 33.0 µM 93% | [1]; [18] 90% | [1]; at 50.0 µM 87.8% | [1]; at 100.0 µM 95% | [2]; at 100.0 µM 78% | [6]; at 100.0 µM 72%

C/C(=N\O)c1ccc2ccc3ccccc3c2c1
85% (active) and 65% (inactive): [14]; [18]
93.7% (active) and 7.85% (inactive): [1]; at 50.0 µM
77.6% (active) and 30.2% (inactive): [5]; at 50.0 µM
94.5% (active) and 56.8% (inactive): [6]; at 50.0 µM
active: [10]; at 33.0 µM 95% | [10]; at 100.0 µM 95% | [11]; at 100.0 µM 93% | [12]; at 11.0 µM 74% | [12]; at 33.0 µM 90% | [12]; at 100.0 µM 94% | [13]; at 100.0 µM 94% | [14]; at 33.0 µM 95% | [14]; at 50.0 µM 96.3% and 78.3% | [14]; at 100.0 µM 97% | [1]; at 100.0 µM 94% | [2]; at 100.0 µM 94% | [3]; at 50.0 µM 93.1% and 80.3% | [4]; at 100.0 µM 87% | [6]; at 33.0 µM 78% | [6]; [18] 72% | [6]; at 100.0 µM 94% | [7]; at 100.0 µM 92% | [15]; at 100.0 µM 90% | [8]; at 33.0 µM 80% | [8]; at 100.0 µM 95% | [16]; at 33.0 µM 92% | [16]; at 100.0 µM 94%
inactive: [10]; at 1.2 µM -2% | [10]; at 3.7 µM 11% | [10]; at 11.0 µM 49% | [11]; at 1.2 µM -4% | [11]; at 3.7 µM -5% | [11]; at 11.0 µM -9% | [11]; at 33.0 µM 7% | [12]; at 1.2 µM 12% | [12]; at 3.7 µM 35% | [13]; at 1.2 µM 1% | [13]; at 3.7 µM 0% | [13]; at 11.0 µM 2% | [13]; at 33.0 µM 37% | [14]; at 1.2 µM 4% | [14]; at 3.7 µM 12% | [14]; [17] -142% and 7% | [14]; at 11.0 µM 68% | [1]; at 1.2 µM 0% | [1]; at 3.7 µM 1% | [1]; [17] -43% and -1% | [1]; at 11.0 µM 15% | [1]; at 33.0 µM 30% | [1]; [18] -2% and 31% | [2]; at 1.2 µM 2% | [2]; at 3.7 µM 12% | [2]; at 11.0 µM 22% | [2]; at 33.0 µM 41% | [3]; [17] -60% and 0% | [3]; [18] 53% and 65% | [4]; at 1.2 µM -1% | [4]; at 3.7 µM 2% | [4]; at 11.0 µM 6% | [4]; at 33.0 µM 28% | [5]; [17] -49% and -8% | [5]; [18] 12% and 31% | [6]; at 1.2 µM 4% | [6]; at 3.7 µM 3% | [6]; [17] -50% and 1% | [6]; at 11.0 µM 29% | [7]; at 1.2 µM -1% | [7]; at 3.7 µM -1% | [7]; at 11.0 µM 0% | [7]; at 33.0 µM 35% | [15]; at 1.2 µM 3% | [15]; at 3.7 µM -3% | [15]; at 11.0 µM 7% | [15]; at 33.0 µM 61% | [8]; at 1.2 µM -2% | [8]; at 3.7 µM -3% | [8]; at 11.0 µM 33% | [16]; at 1.2 µM 5% | [16]; at 3.7 µM 13% | [16]; at 11.0 µM 52%
